Bead autofluor – compound fluorescence in toxin protease inhibitor counterscreen. compound autofluorescence counterscreen, microsphere flow cytometry; active compounds read high. fluorescence intensity (test concentration not listed). hit rate 3.1% among 360,000. AID 624483; in the data active = fluorescence intensity above about 16000; inconclusive = no clear call, values can overlap the other calls
BoNT-A LC inh2 – blocks Botulinum neurotoxin A light chain protease | multiplex microsphere protease substrate cleavage, flow cytometry | inhibition, % at 10 µM | hit rate 0.17% among 360,000 | AID 588499; note: plate controls were buffer without enzyme for full effect and enzyme alone for no effect
BoNT F protease – inhibitors of Botulinum neurotoxin F light chain protease; Multiplex microsphere protease cleavage assay, flow cytometry; inhibition, % at 10 µM; hit rate 0.22% among 360,000; AID 588497; in the data active = inhibition above about 35%, passing the limit was not always enough; inconclusive = no clear call, values can overlap the other calls; note: plate controls were buffer without enzyme for full effect and enzyme alone for no effect
BJeLR viability – BJeLR cell viability loss | inhibition, % (concentration not given with the values) | AID 1554 | hit rate 0.17% among 300,000 | BJeLR (HRASV12) viability, CellTiter-Glo ATP luminescence, 48 h; in the data active = inhibition above about 50%; inconclusive = no clear call, values can overlap the other calls
Anthrax LF prot – anthrax lethal factor protease inhibition. multiplex microsphere protease cleavage assay, LF. inhibition, % at 10 µM. hit rate 0.12% among 360,000; note: plate controls were buffer without enzyme for full effect and enzyme alone for no effect
Target sequence (P15917 whole entry, looked up): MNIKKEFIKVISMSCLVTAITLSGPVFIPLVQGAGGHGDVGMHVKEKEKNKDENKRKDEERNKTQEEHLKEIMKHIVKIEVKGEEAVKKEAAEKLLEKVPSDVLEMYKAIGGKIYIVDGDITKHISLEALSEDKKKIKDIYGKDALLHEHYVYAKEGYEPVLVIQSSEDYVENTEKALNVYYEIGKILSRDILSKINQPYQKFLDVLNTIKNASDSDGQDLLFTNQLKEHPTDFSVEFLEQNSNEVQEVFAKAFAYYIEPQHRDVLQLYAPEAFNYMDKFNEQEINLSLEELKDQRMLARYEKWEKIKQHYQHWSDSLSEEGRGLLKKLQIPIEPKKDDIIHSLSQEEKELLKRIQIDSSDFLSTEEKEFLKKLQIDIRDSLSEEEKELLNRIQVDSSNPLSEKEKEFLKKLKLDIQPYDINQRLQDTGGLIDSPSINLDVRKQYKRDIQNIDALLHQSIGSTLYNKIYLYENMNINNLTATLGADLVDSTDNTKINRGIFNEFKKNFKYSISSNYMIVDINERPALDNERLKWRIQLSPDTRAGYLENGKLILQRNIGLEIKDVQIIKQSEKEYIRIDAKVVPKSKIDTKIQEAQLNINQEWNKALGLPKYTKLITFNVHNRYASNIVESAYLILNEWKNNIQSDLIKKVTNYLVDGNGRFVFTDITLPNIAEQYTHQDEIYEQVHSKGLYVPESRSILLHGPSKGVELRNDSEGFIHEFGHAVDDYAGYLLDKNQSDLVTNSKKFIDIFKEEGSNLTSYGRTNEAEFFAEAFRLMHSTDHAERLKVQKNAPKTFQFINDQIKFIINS
* = called active by the depositor; u = inconclusive; x = no result shown. Most compounds without a hit are left out; they make up all but 3.5% or so of the library. Cut-off read from the data, not from the text of the source, unless noted: active = inhibition above about 30%; inconclusive = no clear call, values can overlap the other calls; inactive = below that.

SMILES	Bead autofluor	BoNT-A LC inh2	BoNT F protease	BJeLR viability	Anthrax LF prot
O=C(Cc1c(C(=O)O)[nH]c2ccccc12)NCCN1CCN(c2ccccc2F)CC1	23477*	u	-4	9	0
CC(=O)Nc1ccc(Oc2cnc3ccccc3n2)cc1	24151*	0	1	3	0
CN(C)c1ccc(/C=N/NC(=O)C(O)(c2ccccc2)c2ccccc2)o1	16827*	u	-1	-1	-2
CCOC(=O)C1=CCN(S(=O)(=O)c2ccc(C)cc2)C1c1cccc(Cl)c1 (stereo not drawn)	4320	0	7	x	-18
CSc1ccc(Cn2c(C)c(C(=O)NCc3ccc4c(c3)OCO4)sc2=O)cc1	4094	-1	1	x	-6
Cc1c(NC(=O)C(C)OC(=O)CCc2c[nH]c3ccccc23)c(=O)n(-c2ccccc2)n1C (stereo not drawn)	5822	0	-8	5	-5
CCN(CC)C(=O)Oc1ccc2c(=O)c(-c3ccccc3)coc2c1	21592*	2	4	8	0
Cc1ccc2c(c1)C(c1ccc(N3CCOCC3)cc1)=NNC(c1cccs1)=N2	20609*	0	1	3	-2
CN(Cc1ccccc1)Cc1nc2c([nH]1)c(=O)[nH]c(=O)n2C	16968*	-1	-2	6	-3
COc1ccc(NC(=O)N2CCC(c3nc(-c4cccs4)no3)CC2)cc1	9612	1	6	-9	-4
CC1(C)N2CC3([N+](=O)[O-])CN1CC([N+](=O)[O-])(C2)C3	4500	u	u	-5	11
COc1ccc(-n2c3c(c(=O)[nH]c2=O)C(NC(=O)c2ccncc2)(C(F)(F)F)C(=O)N3)cc1 (stereo not drawn)	3258	-2	-2	1	0
COc1ccc(NC(=O)c2cc(C3CCCCN3C(=O)CCCc3ccccc3)on2)c(C)c1 (stereo not drawn)	3368	-1	-7	x	-8
CSCc1c(C(=O)Nc2ccccc2N2CCOCC2)oc2ccccc12	6476	2	0	x	-1
C(=N\N1CCOCC1)/c1nc(-c2ccccc2)n2ccccc12	4879	-1	4	-5	-3
Cc1ccnc(NC(=O)c2cc(-n3cnnc3)ccc2Cl)c1	22908*	u	0	4	2
O=C(Nc1cccc(C(F)(F)F)c1)c1cc2ncc(Br)cn2n1	22276*	4	3	3	1
C[C@H]1COC(=O)[C@H](Cc2ccc(F)cc2)CC/C=C/C[C@@H](CC(=O)N(CCO)Cc2ccccc2)C(=O)N1	3600	-1	0	x	-6
Cc1nc(CC(=O)c2ccc(O)cc2O)cs1	22193*	u	-12	6	-2
O=C(CSc1nnc(CNc2ccc(F)cc2)o1)N1c2ccccc2Sc2ccccc21	20080*	2	0	x	-3
Cc1cc(C)nc(SCC(=O)Nc2ncc3c(n2)CC(C)(C)CC3=O)n1	20783*	-1	-3	-2	0
COc1ccc([C@@H]2C[C@H]3[C@@H](CN2S(=O)(=O)c2ccccc2)C(=O)C[C@@H](c2ccc(C)cc2)N3S(=O)(=O)c2ccc(C)cc2)cc1	3046	0	-2	x	-5
Nc1c(C(=O)N2CCCCC2)sc(=S)n1-c1ccccc1	21338*	-1	-2	-9	0
Cc1nnc(SCC(=O)N2CC(=O)Nc3ccccc32)n1-c1ccccc1	4050	1	14	-1	-1
O=c1[nH][nH]c2c1[C@H](c1ccccc1)O[C@H](C1CCCCC1)C2	6222	0	-11	x	-7
SMILES	Bead autofluor	BoNT-A LC inh2	BoNT F protease	BJeLR viability	Anthrax LF prot
C=CCn1c(Cc2c[nH]c3ccccc23)nnc1SCC(=O)NCc1ccccc1	23009*	-2	-3	-10	-3
CC1SC(c2ccc(Cl)cc2)NC1=O (stereo not drawn)	2389	0	-3	-8	0
N#CCc1ccc(NC(=O)/C=C/c2ccc([N+](=O)[O-])o2)cc1	4639	3	12	101*	-1
COc1ccc2nc(NC(=O)CSc3nnnn3C)sc2c1	3103	0	3	8	2
c1cncc(Nc2nc(-c3cccnc3)cs2)c1	11365	0	-10	4	-3
CCCc1cc(=O)[nH]c(SCc2ccccc2Cl)n1	20635*	0	0	3	-2
CCCCn1c(O)c(C(C)=NC(Cc2c[nH]c3ccccc23)C(=O)OC)c(=O)[nH]c1=O (stereo not drawn)	20728*	-3	-3	-3	0
O=C(O)C1CCCN1S(=O)(=O)c1ccc(Cl)cc1 (stereo not drawn)	3194	-2	-20	1	4
Cc1ccc(CNC(=O)CSc2nc3ccsc3c(=O)n2NC(=O)c2ccccc2)cc1	23505*	-2	-3	3	-5
CC(C)C(=O)Nc1nc(-c2ccccc2)ns1	22460*	u	3	21	-7
COc1ccc(-c2nc3ccccc3[nH]2)cc1	8106	-1	-8	35	-2

Screening data from PubChem.
